Test results taken from PubChem BioAssay (NCI).
The panel holds about 83,000 compounds, 20% with a hit somewhere; the sample as a whole holds those more often.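 In brief: 96-well plates, 48 h treatment, single concentration, percent growth endpoint.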 Values without a mark were called inactive. Calls of active or inactive are those of the source.

system: SK-MEL-5 melanoma; assay: NCI-60 one-dose screen, 48 h (100 = growth as untreated, 0 = no growth, -100 = all killed); conditions: 10 µM unless noted
Method: Growth inhibition of the SK-MEL-5 human tumor cell line is measured as a screen for anti-cancer activity. Cells are grown in 96 well plates and exposed to the test compound for 48 hours. Compounds are tested at a single concentration, which is 10^-5 M for most compounds. The reported endpoint is percent growth (GI% or GIPRCNT), where numbers from 0 - 100% represent growth inhibition, and numbers from -100% - 0 represent cell death. For example, a value of 40 represents 60% growth inhibition. A value of 0 means no net growth occurred over the course of the experiment. A value of -40 indicates 40% of cells at the beginning of the experiment died by the end of the experiment. A value of -100 means all cells are dead at the end of the experiment.
NCI-60 Human Tumor Cell Lines Screen was performed using the standard one-dose NCI protocol, which is described in more detail at https://dtp.cancer.gov/discovery_development/nci-60/default.htm.
Compounds with GIPRCNT values below 10 were considered active. Activity score was based on GIPRCNT using the following formula: […]
Score is 0 for GIPRCNT values of 100 or above, 50 for GIPRCNT values of 0, and 100 for GIPRCNT values of -100.

Structure (SMILES)	growth
Cc1cc2c(c(C)n1)CN(C(=O)Nc1nc(-c3cncs3)ccc1N)C2	105%
COc1cc(C2CC(c3cccc(Nc4ccncc4)c3)=Nc3c(N)ncnc3N2)cc(OC)c1OC (stereo not given)	93.7%
COc1ccccc1/C=C/C1=C(C)CCC(c2ccccc2OC)C1C (stereo not given)	-13.3% (active)
O=C(Nc1ncc(Cc2cc(C(F)(F)F)ccc2Cl)s1)C(=S)N1CCOCC1	96.6%
Cc1ccc(Nc2nc(N)nc(N)c2N=O)cc1Cl	93.5%
O=C1Nc2ccccc2/C1=C/c1cccn1CCCCCCn1c2ccccc2c(=O)c2ccccc21	34.7%
CCCNNC(=O)c1ccc(CNC(=O)/C=C/c2ccccc2)cc1	28.8% [2.5 µM]
O=C(OCc1ccc2c(Br)cc(Br)c(O)c2n1)N1CCN(C(=O)c2cc3ccccc3[nH]2)CC1	35.5%
CN1CCN(Cc2ccc(NC(=O)c3cncc(C#Cc4cnc(N)c5ccc(C#N)cc45)c3)cc2C(F)(F)F)CC1	-93.2% (active)
O=C1OCC2=C1C(c1cccc(F)c1)c1cc3c(cc1N2CCO)CCC3 (stereo not given)	-1.4% (active)
COc1ccc(C(=O)/C=C/c2ccc(C)cc2)cc1S(N)(=O)=O	82.2%
CC1=C(C(=O)c2ccccc2)C(c2ccc3c(c2)OCO3)NC(=S)N1 (stereo not given)	28.2%
CCc1ccc(Cc2cnc(NC(=O)c3cc(C)oc3C)s2)cc1	36.8%
O=C(Nc1ncc(Cc2ccccc2)s1)c1ccc2c(c1)OCCO2	-29.7% (active)
CN(C)CCCN(CCC1CCCCC1)CCC1CCCCC1	-82.1% (active)
C1=C2CCCC3=Cc4ccccc4OC23Oc2ccccc21	20%
CCN1C(=O)N(CC)C2C1NN=c1s/c(=C3\C(=O)N(C)c4ccccc43)c(=O)n12 (stereo not given)	32.8%
COc1cc(CNC(=O)CCCC/C=C/C(C)C)ccc1OCc1cn(-c2ccc(C(F)(F)F)cc2)nn1	97.1%
COc1ccc(-c2nc(SCCC(C)C)nc(N/N=C(/C)c3ccc(N)cc3)c2C#N)cc1	99.5%
CCN(CC)CCCNc1cc(OC)cc2cccnc12	95.3%

Structure (SMILES)	growth
Cc1c(C)c2c(c(C)c1OC(=O)CCC(=O)[O-])CCC(C)(CCCCCCCCCCC[P+](c1ccccc1)(c1ccccc1)c1ccccc1)O2 (stereo not given)	-98.3% (active)
CC(C)=CC(=O)C1C(=O)c2ccccc2C1=O	99.2%
O=C1/C(=C/c2ccccc2)COc2ccc(O)cc21	97.3%
Nc1ncnc2c1N=C(c1ccc([N+](=O)[O-])cc1)CC(c1ccc3c(c1)OCO3)N2 (stereo not given)	80.2%
CC(C)(C)CC(C)(C)Nc1c(-c2c(O)c3ccccc3oc2=O)nc2sccn12	96.9%
COc1ccc(N/N=C/c2ccc3c(c2)Sc2ccccc2N3C)cc1	77%
O=C(CSc1nnc(-c2ccc(Cl)c(Cl)c2)n1-c1ccccc1)Nc1ccc(C(=O)/C=C/c2ccc(Cl)cc2)cc1	93.1%
CCn1c2ccccc2c2cc(C(O)c3cccc4ncccc34)ccc21 (stereo not given)	-4.22% (active)
Nc1ccc(N)c2c1C(=O)c1cccc([N+](=O)[O-])c1C2=O	23.8%
COc1cccc(C2C3=C(COC3=O)N(CCO)c3cc4c(cc32)OCCO4)c1 (stereo not given)	-12.1% (active)
O=C(NCCN1CCOCC1)c1cncnc1Nc1ccc2c(ccn2Cc2ccccn2)c1	101%
COC1=C(OC)C(=O)C(CCCCCCCCCCO)=C(C)C1=O	45%
COc1cc2c(c(OC)c1OC)C(=O)CC(c1cccc(C(=O)Nc3ccc(Br)cc3)c1)O2 (stereo not given)	22.3%
Clc1ccc2c(NCCCn3cnc4c(N5CCCC5)nc(Cl)nc43)ccnc2c1	99.7%
C#C[C@]1(O)CC[C@H]2[C@@H]3CC=C4c5sc(-c6cccc(C)c6)nc5CC[C@]4(C)[C@H]3CC[C@@]21C	82.5%
CCN1CCN(CCOc2ccc(CNc3ccc4nc(CCC5CCCCC5)[nH]c4c3)cc2)CC1	-96.5% (active)
COc1ccc(NC(=O)c2ccc(Cl)cc2Cl)cc1	92.3%
CN1CCN(Cc2ccc(NC(=O)c3cncc(C#Cc4c(N)ncc5cc(F)ccc45)c3)cc2C(F)(F)F)CC1	-52.7% (active)
COc1cccc(/C=C2\CCc3ccccc3C2=O)c1	76.8%
C#CCOc1cc(/C=N/Nc2nc(-c3ccc(OC)cc3)cs2)ccc1O	63.7%
